Screens deposited in PubChem by National Center for Advancing Translational Sciences (NCATS).
RORg inh: qHTS for inhibitors of ROR gamma transcriptional activity. 5.4% of 310,000 active. Nuclear receptor ROR-gamma (Mus musculus), P51450. Drosophila S2 Gal4-RORgamma UAS-luciferase reporter, 20 h. Potency, µM (top dose mostly 53.6 µM), inactives show at the top dose activity change, negative = inhibition, actives largely listed as inhibitors; further: potency means the concentration at half of the fitted maximal effect; nearly all actives have a fitted effect of over 60% in size
Target sequence (P51450 whole entry, looked up, the tested form may be a part): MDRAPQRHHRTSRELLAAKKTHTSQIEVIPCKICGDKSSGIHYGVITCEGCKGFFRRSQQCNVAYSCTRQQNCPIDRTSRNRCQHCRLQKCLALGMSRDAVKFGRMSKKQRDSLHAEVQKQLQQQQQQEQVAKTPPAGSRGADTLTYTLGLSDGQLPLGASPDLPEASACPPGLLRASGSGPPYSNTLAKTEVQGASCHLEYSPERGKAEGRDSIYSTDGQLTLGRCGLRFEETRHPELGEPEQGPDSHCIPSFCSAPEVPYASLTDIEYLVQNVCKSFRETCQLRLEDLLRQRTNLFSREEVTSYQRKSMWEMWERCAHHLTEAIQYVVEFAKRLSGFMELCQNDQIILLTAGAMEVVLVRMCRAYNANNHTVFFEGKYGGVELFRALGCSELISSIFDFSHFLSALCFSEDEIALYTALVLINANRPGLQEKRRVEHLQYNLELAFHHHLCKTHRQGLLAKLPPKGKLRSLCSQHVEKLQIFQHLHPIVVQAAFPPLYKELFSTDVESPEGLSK
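Using a luciferase readout, inhibitors were identified by reduced reporter activity in Drosophila cells coexpressing a copper-inducible Gal4–ROR gamma fusion and UAS-driven Photinus luciferase, incubated 20 hr after 700 uM copper sulfate.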
DT40 TDP1 CPT: qHTS for Inhibitors of human tyrosyl-DNA phosphodiesterase 1 (TDP1): qHTS in cells in presence of CPT; chicken DT40 Tdp1-/-;hTDP1 cells + 20 nM CPT, ATP luminescence, 48 h; Potency, µM (highest dose often 46.2 µM), inactives show top-dose activity change, negative = growth inhibition, actives largely listed as inhibitors; 12% of 420,000 active; AID 686979, 2013; further: potency means the concentration at half of the fitted maximal effect; nearly all actives have a fitted effect of over 55% in size
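Cell growth measured by CellTiter-Glo luminescence after a minimum 48 h, 37 C compound exposure with 20 nM CPT in Tdp1-knockout DT40 cells stably expressing hTDP1, seeded 400/well; qHTS titration format.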
DT40 TDP1 no CPT: qHTS for Inhibitors of human tyrosyl-DNA phosphodiesterase 1 (TDP1): qHTS in cells in absence of CPT; DT40 Tdp1-/- hTDP1 cells, no CPT, ATP luminescence, 48 h; Potency, µM (series often up to 46.2 µM), without a hit: top-dose activity change, negative = growth inhibition, actives largely listed as inhibitors; 15% of 420,000 active; AID 686978, 2013; further: potency means the concentration at half of the fitted maximal effect; nearly all actives have a fitted effect of over 55% in size
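Chicken DT40 Tdp1-/- cells complemented with human TDP1, screened without camptothecin (DMSO vehicle only), 400 cells/well. Compounds pin-transferred, cells incubated at 37 °C for at least 48 hr. Growth read as ATP-dependent luminescence (CellTiter-Glo, 30 min at RT).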
IL1B secr inh: qHTS for Inhibitors of Inflammasome Signaling: IL-1-beta AlphaLISA Primary Screen | THP-1 LPS/ATP IL-1B secretion, AlphaLISA, 16 h; active compounds read low | activity change, % at 57.5 µM | 4.7% of 360,000 active; in the data active means activity change below about -50%; inconclusive means mostly about -30% to -49%
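Secreted IL-1B measured by AlphaLISA bead assay after 16 h compound exposure of THP-1 cells; compounds (final up to 57.5 uM) added 1 h before LPS (250 ng/mL) and ATP (1.25 mM) stimulation; lower signal means less secretion.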
ELG1 repair inh: qHTS screen for small molecules that inhibit ELG1-dependent DNA repair in human embryonic kidney (HEK293T) cells expressing luciferase-tagged ELG1; HEK293T ELG1-luciferase reporter, luminescence, 16 h; DNA damage induced by 5-fluorouridine; Potency, µM (titrated, usually from 46.1 µM), inactives show at the highest dose activity change, negative = inhibition, hits mostly inhibitors; 2.3% of 330,000 active; AID 504467, 2011; further: potency means the concentration at half of the fitted maximal effect; nearly all actives have a fitted effect of over 55% in size
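Cells (2,000 per well) received 5-fluorouridine plus test compound or DMSO and were incubated 16 hr at 37 °C, 5% CO2. Luciferase activity was read by luminescence 30 min after ONE-Glo addition; signal suppression marked inhibition of damage-induced ELG1 function.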
Gal4-VP16 FLuc: VP16 counterscreen qHTS for inhibitors of ROR gamma transcriptional activity. 3.5% of 310,000 active. Drosophila S2 Gal4-VP16 UAS-luciferase, luminescence, 20 h. Potency, µM (doses to about 53.6 µM), for inactives: at the highest dose activity, negative = inhibition, most hits filed as inhibitors;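 further: Gal4-VP16 expression switched on by copper sulfate through the metallothionein promoter; potency means the concentration at half of the fitted maximal effect; nearly all actives have a fitted effect of over 50% in size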
An asterisk follows results filed as active; i = inactive; ? = inconclusive; · = not tested or not shown; ! = not confirmed by another sample; [ ] = another dose, or the depositor's remark. A selection: hits, their analogues and other compounds. The true share with any hit is near 21%. Unless noted, the call rests on the fitted dose curve; in most records, active means well fitted curve in the direction sought with a large enough effect; inconclusive means small, poorly fitted or top-dose-only effect, or another doubt; inactive means no such curve, though single readings can be large; an effect the other way counts as inactive or inconclusive. On the % scale 0 is the no-effect control and ±100 the full control effect.

SMILES | RORg inh | DT40 TDP1 CPT | DT40 TDP1 no CPT | IL1B secr inh | ELG1 repair inh | Gal4-VP16 FLuc
Cc1cccc(CNCCn2cc(C(=O)Nc3ccccc3)nn2)c1 | · | -19% | -11% | · | · | ·
O=C(c1ccoc1)N1CCC2(CC1)Oc1ccc(F)cc1C(=O)C21CC(c2ccc(Cl)cc2)=NO1 (configuration not stated) | 9% | ? | ? | -56* | ? | 7%
COc1ccc2c(c1)C1=NN(/C(C)=C\C(C)=O)C(c3ccccc3)C1CC2 (configuration not stated) | -29% | 18µM* | ? | 23 | ? | ?
Cc1ccsc1C(=O)Nc1nnc(-c2ccco2)o1 | 0.28µM* | ? | -109% | 9 | 9% | ?
CCc1ccccc1NC(=S)NCc1ccc2c(c1)OCO2 | 6.3µM* | ? | ? | 4 | ? | 11µM*
CCOC(=O)C1=C(C)Nc2nc3ccccc3n2C1c1ccccc1 (configuration not stated) | -21% | -22% | -29% | -7 | 6% | 5%
C#CCCCO/N=C1/C[C@@H](O)[C@@H](O)[C@@H]2[C@@H]3C(=O)N([C@@H](C)c4ccccc4)C(=O)[C@H]3CC[C@@H]12 | 42%[10 µM] | · | · | · | · | -13%[10 µM]
C#CCN1C=CC(=O)[C@@H](OC(=O)NCCC)[C@H]1c1ccccc1Br | · | -27% | -11% | -15 | · | ·
CC(C)N(Cc1ccccc1)C(=O)COC(=O)c1ccc(O)cc1 | · | -5% | -1% | 21 | ? | ·
CCCC#Cc1ccc2c(c1)O[C@@H](CN(C)Cc1ccc3c(c1)OCO3)[C@H](C)CN([C@@H](C)CO)S2(=O)=O | · | 7.3µM* | 2.3µM* | -3 | · | ·
CCCCOc1ncnc2c1[nH]c1ccc(OCC)cc12 | 2% | -18% | -18% | 23 | -11% | 5%
COc1ccc(-n2cc(-c3ccccc3)c3c(NCCOCCO)ncnc32)cc1 | -12% | ? | ? | -19 | ? | -13%
CC(=O)Nc1cc(-c2ccc(S(C)(=O)=O)cc2)cn2c(-c3ccc(F)c(Cl)c3)cnc12 | · | 18µM* | 16µM* | ? | · | ·
CCn1c(SCC(=O)Nc2cc(C)on2)nc2sc(C)c(C)c2c1=O | 4% | · | · | · | -1% | -4%
FB(F)F | 3% | · | · | · | · | 16%
Cc1nc2ccccc2c2oc(C(=O)N3CCCC(C)C3)cc12 (configuration not stated) | -16% | ? | ? | 24 | -7% | -2%
CC(C)n1cc(/C=N\NC(=O)c2cc3c(ccc4ccccc43)o2)c2ccccc21 | ? | ? | ? | -25 | -1% | -25%
CSc1ccc(CCNC(=O)c2c(C)oc3ncn(C)c(=O)c23)cc1 | · | ? | 18µM* | · | · | ·
CCS(=O)(=O)c1nc(S(=O)(=O)c2ccc(C)cc2)c(NCc2ccccc2Cl)s1 | · | 16µM* | 10µM* | · | · | ·
CN(C)S(=O)(=O)c1cccc(NC(=S)N/N=C/c2cc(Br)ccc2O)c1 | 1% | 2.6µM* | 3.7µM* | -73* | 2.9µM* | -8%
CCc1nc2ccc(C(=O)N3CCN(c4ccccc4)CC3)cn2c1N(C)CCC(C)C | · | ? | 21µM* | -10 | · | ·
COc1c(Cl)cc(C(=O)N(Cc2ccc(C)o2)C2CCS(=O)(=O)C2)cc1Cl (configuration not stated) | · | ? | 23µM* | · | · | ·
CCC(O)c1c(-c2ccccc2)nn(C)c1Cl (configuration not stated) | 7% | ? | 15µM* | 78 | -14% | -8%
Cc1ccccc1N=C1NC(=O)/C(=C/c2cccnc2)S1 | -22% | -14% | ? | 0 | 21µM* | -5%
CC(CNC(=O)c1cc2ccccn2n1)c1ccccc1 (configuration not stated) | · | -23% | -16% | · | · | ·
SMILES | RORg inh | DT40 TDP1 CPT | DT40 TDP1 no CPT | IL1B secr inh | ELG1 repair inh | Gal4-VP16 FLuc
O=C1c2ccccc2CCC12OC2c1ccncc1 (configuration not stated) | · | -16% | 2.9µM* | -20 | · | ·
CCOc1ccc(NC(=O)c2ccc3c(=O)n4nc(Nc5ccccc5C)sc4nc3c2)cc1 | · | ? | 6.5µM* | · | · | ·
CCOC(=O)c1sc(NC(=O)c2ccc(S(=O)(=O)N3CCOCC3)cc2)nc1-c1ccccc1 | ? | ? | ? | 32 | 26µM* | -6%
COc1cc(/C=N/NC(=O)c2ccc(CN3C(=O)c4cccc5cccc3c45)cc2)cc(OC)c1O | 10% | 13µM* | ? | 40 | ? | -6%
COc1nc(=O)n(C2OC(CO)C(O)C2O)cc1C (configuration not stated) | · | -3% | 3% | 4 | · | ·
O=C(Nc1nc(-c2cc(F)ccc2F)cs1)C1=NN(c2ccccc2)C(=O)CC1 | 3% | ? | ? | 67 | ? | 13%
O=C(COC(=O)CNC(=O)c1ccccc1)Nc1ccc2c(c1)OCO2 | -28% | 13% | -1% | -8 | 5% | 8%
CC1=C(C(=O)N(C(C)C)C(C)C)CC(CC(=O)NC(c2ccccc2)c2ccccc2)C(=O)N1CCC1=CCCCC1 (configuration not stated) | · | 26µM* | 18µM* | ? | · | ·
CCCN(CC1CCCO1)C(=O)CCc1nnc(CCc2ccc(OC)cc2)o1 (configuration not stated) | 2% | 23µM* | ? | 7 | ? | -13%
CN1CCN(c2ncc3nc(-c4cccc(C#N)c4)c(=O)n(Cc4ccc(F)cc4)c3n2)CC1 | ? | ? | ? | · | · | 20µM*
O=C(Nc1ccccc1)N1CCN(c2ccccn2)CC1 | 13% | -10% | -19% | -4 | -4% | -4%
CCOC(=O)c1c(C)nn(Cc2ccccc2)c1N | -19% | -5% | -24% | 16 | 4% | 14%
O=C(Nc1ccc(S(=O)(=O)N2CCCC2)cc1)c1cc(F)c(F)cc1Cl | 33% | ? | ? | i | 15µM* | 5%
